We go through 8 compounds from PubChem BioAssay (EPA / NIEHS).

“And” between values parts separate entries of the source, which are not always exact repeats. Equal entries are not always repeated. Results filed as inconclusive are left out. The source made the active and inactive calls. How the source made its calls, unless noted: active means hit-call score of the fitted dose curve at least 0.9, where 1 is the maximum; inactive means score below 0.9.

The nature of assay [1]: APR_HepG2_CellCycleArrest_1hr: Apredica 1-hour HepG2 Assay for Cell Cycle Arrest (AID 2282666). As to conditions: high-content imaging, actives raise or lower the signal. The method, boiled down: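 Cell cycle arrest scored from nuclear DNA content (Hoechst 33342) using high-content imaging of fixed HepG2 cells after 1 h treatment across 0.39–200 uM, in duplicate. Gain or loss fitted relative to 0.5% DMSO.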

A short description of assay [2]: APR_HepG2_CellLoss_1hr: Apredica 1-hour HepG2 Assay for Cell Loss (AID 2282668).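 Further: curves fitted both ways against DMSO so gain or loss of cells counts.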 As to conditions: high-content imaging. The method, boiled down: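 Cell number comes from high-content imaging of Hoechst-labelled nuclei in fixed HepG2 cells. Cells were exposed for 1 h to ten concentrations from 0.39 to 200 uM in 0.5% DMSO. Gain or loss was fitted against DMSO controls.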

Assay [3] in a line: APR_HepG2_MicrotubuleCSK_1hr: Apredica 1-hour HepG2 Assay for Microtubule CSK Stabilty (AID 2282669). As to conditions: HepG2 microtubule cytoskeleton imaging, actives raise or lower the signal. The method in brief:
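Alpha-tubulin immunofluorescence, imaged by automated high-content microscopy with Hoechst nuclear segmentation, measured cytoskeletal change after 1 h dosing of HepG2 at 0.39–200 uM in 0.5% DMSO. Activity fitted in both directions relative to DMSO.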

Assay [4] in a line: APR_HepG2_NuclearSize_1hr: Apredica 1-hour HepG2 Assay for Nuclear Size (AID 2282670). Conditions: high-content imaging, actives raise or lower the signal. The method, boiled down:
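Nuclear size measured by high-content imaging of Hoechst 33342 nuclear stain after formaldehyde fixation; human HepG2 line exposed 1 hr to compounds at 0.39–200 uM in 0.5% DMSO, with bidirectional curve fitting relative to DMSO.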

Assay [5] is described as follows: APR_HepG2_MitoticArrest_1hr: Apredica 1-hour HepG2 Assay for Mitotic Arrest (AID 2282672). As to conditions: high-content imaging, actives raise or lower the signal. The method in brief: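 Ten-point concentration series (0.39 to 200 uM, duplicates, 0.5% v/v DMSO) applied to human HepG2 liver cells for 1 hr. High-content imaging of phospho-histone H3 and Hoechst-stained nuclei after fixation and permeabilization; DMSO-normalised bidirectional fit.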

Assay [6] in a line: APR_HepG2_P-H2AX_1hr: Apredica 1-hour HepG2 Assay for H2AX Phosphorylation (AID 2282673). Conditions: high-content imaging, actives raise or lower the signal. The method, boiled down: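 Phospho-H2A.x immunofluorescence (1:200, FITC secondary) plus Hoechst nuclear stain, quantified by high-content imaging in HepG2 after 1 hr compound exposure. Ten concentrations, 0.39 to 200 uM, in duplicate with 0.5% DMSO; fit both directions against DMSO.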

Assay [7] can be described thus: APR_HepG2_MitoMass_1hr: Apredica 1-hour HepG2 Assay for Mitochondrial Mass (AID 2282674). As to conditions: high-content imaging, actives raise or lower the signal. The method in brief:
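Mitochondrial mass is taken from MitoTracker Red CMXRos (250 nM, 30 min, pre-fixation) fluorescence imaged at 20x in HepG2 cells. Exposure lasted 1 hr across ten concentrations, 0.39 to 200 uM, 0.5% DMSO; DMSO baseline, bidirectional fitting.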

Assay [8] can be described thus: APR_HepG2_MitoMembPot_1hr: Apredica 1-hour HepG2 Assay for Mitochondrial Membrane Potential (AID 2282675). Conditions: imaging, actives raise or lower the signal. The method in brief: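 Mitochondrial membrane potential read as MitoTracker Red CMXRos intensity by automated imaging of fixed HepG2 cells. Dye at 250 nM for 30 min pre-fixation; compounds 0.39 to 200 uM for 1 hour, duplicate wells, 0.5% DMSO.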

Assay [9] can be described thus: APR_HepG2_CellCycleArrest_24hr: Apredica 24-hour HepG2 Assay for Cell Cycle Arrest (AID 2282905).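 Further: cell cycle arrest scored as ratio of 2N to 4N nuclear DNA content.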 As to conditions: imaging, actives raise or lower the signal. The method, boiled down: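 After 24 h exposure at 0.39–200 uM in 0.5% DMSO, fixed cells received Hoechst 33342 staining. Imaging quantified per-nucleus DNA content; gain or loss fitted against DMSO controls.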

Assay [10] is described as follows: APR_HepG2_StressKinase_1hr: Apredica 1-hour HepG2 Assay for Stress Kinase (AID 2282906). Conditions: HepG2 stress kinase (phospho-c-Jun) imaging, actives raise or lower the signal. The method, boiled down:
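High-content imaging of phospho-c-Jun immunostaining (with Hoechst nuclear identification) after a 1 h exposure of HepG2 cells to 10 concentrations from 0.39 to 200 uM, final DMSO 0.5%. Fitted bidirectionally against DMSO.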

Assay [11] can be described thus: APR_HepG2_NuclearSize_24hr: Apredica 24-hour HepG2 Assay for Nuclear Size (AID 2282907). Conditions: high-content imaging, actives raise or lower the signal. The method in brief: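 Nuclear size from Hoechst 33342-stained, formaldehyde-fixed HepG2 nuclei imaged by high-content microscopy, after 24 h dosing at ten concentrations from 0.39 to 200 uM in 0.5% DMSO; gain or loss relative to DMSO baseline.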

A short description of assay [12]: APR_HepG2_MicrotubuleCSK_24hr: Apredica 24-hour HepG2 Assay for Microtubule CSK Stabilty (AID 2282909). As to conditions: HepG2 microtubule cytoskeleton imaging, actives raise or lower the signal. The method in brief: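 Fixed HepG2 cells were stained for alpha-tubulin and imaged after 24 hr exposure to ten concentrations spanning 0.39–200 uM in 0.5% DMSO. Signal change was fitted in both directions relative to DMSO; taxol was the positive control.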

Assay [13] in a line: APR_HepG2_MitoticArrest_24hr: Apredica 24-hour HepG2 Assay for Mitotic Arrest (AID 2282910). As to conditions: high-content imaging, actives raise or lower the signal. The method, boiled down: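 High-content imaging of fixed HepG2 cells labeled with Hoechst 33342 and anti-phospho-histone H3, after 24 h treatment. Ten concentrations 0.39 to 200 uM in duplicate, final DMSO 0.5%; changes fitted both directions relative to DMSO.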

A short description of assay [14]: APR_HepG2_MitoMembPot_24hr: Apredica 24-hour HepG2 Assay for Mitochondrial Membrane Potential (AID 2282911). Conditions: imaging, actives raise or lower the signal. The method, boiled down: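 HepG2 human liver cells were exposed 24 hr to compounds at 0.39–200 uM (final DMSO 0.5% v/v) in duplicate. MitoTracker Red CMXRos (250 nM, 30 min) was loaded before formaldehyde fixation; fluorescence was imaged by ArrayScan HCS and fitted bidirectionally versus DMSO.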

A short description of assay [15]: APR_HepG2_MitoMass_24hr: Apredica 24-hour HepG2 Assay for Mitochondrial Mass (AID 2282912). As to conditions: high-content imaging, actives raise or lower the signal. The method in brief:
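Endpoint is MitoTracker Red CMXRos (250 nM, 30 min, pre-fixation) intensity from 20x high-content imaging, nuclei located by Hoechst. Human HepG2 cells received ten concentrations from 0.39 to 200 uM in 0.5% DMSO for 24 hr, duplicate wells. Bidirectional fit relative to DMSO.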

Assay [16] in a line: APR_HepG2_CellCycleArrest_72hr: Apredica 72-hour HepG2 Assay for Cell Cycle Arrest (AID 2282914). Conditions: high-content imaging, actives raise or lower the signal. The method, boiled down: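 HepG2 cells were exposed to compounds at 0.39–200 uM (0.5% v/v DMSO final, duplicates) for 72 hr, fixed in 3.7% formaldehyde, permeabilized and stained with Hoechst 33342. Nuclear DNA content was quantified by high-content imaging; gain or loss of signal was fitted bidirectionally against DMSO.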

Assay [17] can be described thus: APR_HepG2_CellLoss_72hr: Apredica 72-hour HepG2 Assay for Cell Loss (AID 2282915). Conditions: high-content imaging. The method in brief: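 Cell number comes from Hoechst 33342-labelled nuclei, imaged at 20x after 3.7% formaldehyde fixation. Dosing was 0.39–200 uM, ten concentrations in duplicate, 0.5% DMSO final, for 72 h. Bidirectional fit relative to DMSO baseline.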

The nature of assay [18]: ACEA_ER_80hr: ACEA Biosciences xCELLigence Real-Time Cell Analysis on Estrogen Receptor Agonism for Proliferation (AID 2282667; active means hit-call score of the fitted dose curve at least 0.9, where 1 is the maximum). Conditions: T47D proliferation, impedance (xCELLigence), 80 h. The method in brief:
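T47D human breast cells were seeded on electrode plates, monitored overnight, then exposed continuously to compounds in eight-point 1:4 dilutions from 100 uM (max 0.5% DMSO). Impedance-based growth was read at 80 h, fitted upward relative to DMSO.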

Assay [19] is described as follows: APR_HepG2_p53Act_24hr: Apredica 24-hour HepG2 Assay for p53 Activation (AID 2282913).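 Further: p53 protein immunofluorescence averaged per cell in HepG2 with Hoechst nuclei.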 Conditions: high-content imaging, actives raise or lower the signal. The method in brief: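 HepG2 cells exposed 24 hr to compounds at 0.39–200 uM (10 concentrations, duplicate), final DMSO 0.5% v/v. After formaldehyde fixation and Triton permeabilization, p53 was immunolabeled (sheep anti-p53, Cy5 secondary) with Hoechst 33342 nuclear counterstain, then imaged by high-content fluorescence microscopy.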

Assay [20] is described as follows: APR_HepG2_CellLoss_24hr: Apredica 24-hour HepG2 Assay for Cell Loss (AID 2282908). As to conditions: high-content imaging. The method, boiled down:
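Nuclei stained with Hoechst 33342 after formaldehyde fixation (3.7%) were imaged at 20x to count cells. Exposure lasted 24 hr, at ten concentrations from 0.39 to 200 uM in duplicate, with 0.5% v/v DMSO. Fit bidirectional, relative to DMSO.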

On to `CCNc1nc(NC(C)C)nc(SC)n1`, for which the compound was called inactive in assay [1], in [2], in assay [3], in assay [4], in assay [5] and in assay [6]. For the same compound, the result in assay [7], in [8], in assay [9], in assay [10], in assay [11] and in assay [12] was inactive. Also, the compound was classed as inactive in assay [13], in assay [14], in assay [15], in assay [16] and in assay [17].

Turning to `C[C@]12CCC(=O)C=C1CC[C@@H]1[C@@H]2CC[C@]2(C)C(=O)CC[C@@H]12`, the concentration at half-maximal activity (AC50) in assay [18] is 50 µM (active) and 9.92 µM (active). In addition, the result in assay [9], in assay [11], in assay [12], in assay [13], in [14] and in [15] was inactive. For the same compound, the result in assay [19], in [16] and in [17] was inactive.

For `Clc1ccc(Cl)cc1`, the compound was classed as inactive in [18], in assay [9], in assay [11], in [12], in [13] and in assay [14]. For the same compound, the call in [15], in [19], in [16] and in assay [17] was inactive.

Turning to `ClC1=C(Cl)[C@]2(Cl)[C@@H]3[C@@H]4C[C@@H]([C@H]5O[C@@H]45)[C@@H]3[C@@]1(Cl)C2(Cl)Cl`, the AC50 is 10.8 µM (active) in assay [18], 39.2 µM (active) in assay [16] and 34.4 µM (active) in [17]. The result in assay [9], in assay [11], in assay [12], in assay [13], in assay [14] and in [15] was inactive. For the same compound, the outcome in assay [19] was inactive.

On to `COS(=O)(=O)OC`, for which the call in [18], in assay [9], in assay [11], in [12], in assay [13] and in assay [14] was inactive. The compound was classed as inactive in [15], in assay [19], in assay [16] and in [17].

On to `CCC(C)c1cc([N+](=O)[O-])cc([N+](=O)[O-])c1O` (configuration not stated), for which the AC50 in assay [9] was 49.6 µM (active); in assay [14], 100 µM (active); in assay [16], 75.8 µM (active); in [17], 51 µM (active). For the same compound, the compound was called inactive in [11], in assay [20], in [12], in assay [13], in assay [15] and in assay [19].

As for `Cc1cccc(C)c1N`, the compound was called inactive in [18], in assay [9], in assay [11], in assay [12], in assay [13] and in assay [14]. For the same compound, the call in assay [15], in assay [19], in assay [16] and in [17] was inactive.

As to `O=NN(c1ccccc1)c1ccccc1`, the outcome in assay [18], in assay [9], in assay [11], in [12], in assay [13] and in [14] was inactive. Besides, the compound was called inactive in [15], in assay [19], in assay [16] and in assay [17].

The AC50 is the concentration at which the activity in the assay is half-maximal.
